PubChem BioAssay AID1233 (SRMLSC, 2008)
Potency and affinity values are given separately. Activity calls are given as the source filed them.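 The calls were made as follows: active = a dose-response curve fit returns a half-maximal inhibitory concentration, extrapolated values included; inactive = the fit returns no such concentration.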

target: HMG-CoA reductase [Enterococcus faecalis] (UniProt Q9FD70); assay: class II HMG-CoA reductase inhibition potency – biochemical, Enterococcus faecalis, confirmation (AID 1233); conditions: purified E. faecalis HMGR, NADPH absorbance 340 nm kinetics; series mostly up to 100 µM

outcome, inactive:
Cc1ccc(-c2cc(C(=O)O)n(-c3ccc(S(N)(=O)=O)cc3)n2)cc1, Cc1ccc2nc(-c3cc(N)cc(N)c3)oc2c1, CCCn1c(SCC(=O)N2CC(=O)Nc3ccccc32)nc2ccccc21, CC(C)(C)C1(O)CC(C(F)(F)F)=NN1C(=O)CCCc1ccccc1 (stereo not drawn), CN(C(=O)CCN1C(=O)C(C)(C)Nc2ccccc21)c1ccccc1, CC(=O)NCCn1c(SCc2cc(=O)n3cc(Cl)ccc3n2)nc2ccccc2c1=O, Brc1c(NC2=NCCN2)ccc2nccnc12, Cc1cc(C)c2c(=O)[nH]c(SCC(=O)N(C)C)nc2n1, O=C(c1ccco1)N1CCCN(Cc2cn[nH]c2-c2ccc(-c3ccccc3)cc2)CC1, CCCOP(=O)(OCCC)c1nc(-c2ccccc2)oc1NCc1ccccc1, Cc1cc(SCn2nnc3ccccc3c2=O)nc2ccccc12, CO/N=C/c1ccc(N2CCCC2)c([N+](=O)[O-])c1, CCc1ccc(NC(=O)CSCc2ccc(C(=O)O)cc2)cc1, C=CCOc1c(Br)cc(CNc2nccs2)cc1OC, O=C(CCc1ccccc1)Nc1ncc2c(n1)CCCC2=O, CC(Sc1nnc(-c2ccccc2)c(-c2ccccc2)n1)C(=O)Nc1ncc(Cl)cc1Cl (stereo not drawn), O=c1cc(CSc2ccc([N+](=O)[O-])cc2)nc2sccn12, CC(C)NC(=S)N=Nc1c(O)[nH]c2ccc(C(C)C)cc12, O=S1(=O)CC=C(CSC(=S)NC2CCS(=O)(=O)C2)C1 (stereo not drawn), CCCC(=O)NC(=S)Nc1ccc(Cl)cn1, Cc1ccc(C2C(C(=O)c3ccco3)=C(O)C(=O)N2c2nnc(C)s2)cc1 (stereo not drawn), CN(C)CCCN(Cc1ccccc1)C(=S)Nc1ccc(SC(F)F)cc1, Cc1cnc(NC(=O)CSc2nnc(-c3ccc(Cl)cc3Cl)n2N)s1, COC(=O)Cc1cc(=O)n2[nH]cnc2n1, O=C(CCCN1C(=O)/C(=C\c2cccs2)SC1=S)Nc1ccccn1, O=C(Cn1ncc2ccccc21)N1CCN(c2cccc(C(F)(F)F)c2)CC1, N#Cc1c2c(c(-c3ccccc3Cl)[nH]c1=S)CCCC2, Cn1c(CO)cnc1SCc1ccc(F)cc1, CC1CCCC(NC(=O)CN(C)S(=O)(=O)c2cnc[nH]2)C1C (stereo not drawn), COc1ccc2oc(=Nc3ccc(C(=O)O)cc3)c(C(=O)NCc3ccco3)cc2c1, COc1ccc(C)cc1NC(=O)C(Sc1nnnn1C)c1ccccc1 (stereo not drawn), CCOC(=O)C(C(=O)OCC)C1CCS(=O)(=O)C1 (stereo not drawn), CCOC(=O)Cc1csc(SCC(=O)c2c(N)n(CC(C)C)c(=O)n(C)c2=O)n1, Cc1cc(C)nc(N/N=C2/CCCC/C2=C\c2ccccc2)n1, CCOC(=O)C1CCN(C(=O)c2c(-c3ccccc3)noc2C)CC1, COC(=O)CC1COc2ccccc2N1C(=O)c1ccc(Br)cc1 (stereo not drawn), Cc1ccc(NS(=O)(=O)c2ccc(NC(=O)[C@@H]3CCCC[C@@H]3C(=O)O)cc2)c(C)c1, O=C(/C=C/c1cccs1)c1ccc(NC(=O)c2ccccc2F)cc1
